# Measured values taken from PubChem BioAssay (NCI).
# “And” between values parts separate entries of the source, which are not always exact repeats. Equal entries are not always repeated. About 83,000 compounds went through this panel and 20% of them were active in at least one assay; those are over-represented in the sample as a whole.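 48-hour exposure, single concentration, 96-well plates; percent growth endpoint where 0 means no net growth. Active: below 10.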 The source made the active and inactive calls.
# Test system: MDA-MB-468 breast
# Assay: NCI-60 one-dose screen, 48 h (100 = growth as untreated, 0 = no growth, -100 = all killed)
# Conditions: 10 µM unless noted
row,Structure (SMILES),growth
1,COc1cc(/C=C\C(=O)O)ccc1OCc1ccccc1,92.5% (inactive)
2,CC/C(=C(\c1ccc(O)cc1)c1ccc(OCCN(C)CCN(C)C(=O)CCCCC(=O)c2c(C)[nH]c(/C=C3\N=C(c4ccc[nH]4)C=C3OC)c2C)cc1)c1ccccc1,80% (inactive)
3,CN(C)c1nc(N)c(N=O)c(N)n1,114% (inactive)
4,N#Cc1c(-c2ccccn2)[nH]c(=S)[nH]c1=O,110% (inactive)
5,COc1cc(Cn2cc3c(c2)-c2oncc2CC3)cc(OC)c1OC,-17.1% (active)
6,c1ccc2c(-c3nc(-c4c[nH]c5ccncc45)cs3)c[nH]c2c1,-9.84% (active)
7,COc1cccc2c(N=NC(=O)c3ccc(S(N)(=O)=O)cc3)c(O)[nH]c12,101% (inactive)
8,CCN(CC)S(=O)(=O)c1cccc(-c2ccc3c(NC(=O)C4CC4)n[nH]c3c2)c1,6.55% [6.25 µM] (active)
9,COc1ccc(C(c2cc(OC)c(OC)c(OC)c2)n2ccnc2)cc1O (centres undefined),15.6% (inactive)
10,CC(=O)Oc1c(Cl)c(Cl)c(Cl)c(Cl)c1Cl,113% (inactive)
11,O=C1c2cccc3c([N+](=O)[O-])ccc(c23)C(=O)N1CCCCl,-62.2% [100 µM] (active)
12,C#Cc1ccc(-n2c(/C=C/c3ccc4ccccc4n3)nc3ncccc3c2=O)cc1,-68.1% (active)
13,O=[N+]([O-])c1ccccc1/C=N\Nc1ccccc1,66.3% (inactive) and 89.3% (inactive)
14,O=C(N/N=C/c1ccc(O)cc1O)c1cccnc1,6.57% (active)
15,C#CCC(C)(O)/C=C/C1=C(C)CCCC1(C)C (centres undefined),87.3% (inactive)
16,CN(C)CCCOc1cccc(NC2=C(Cl)C(=O)C(Nc3cccc(OCCCN(C)C)c3)=C(Cl)C2=O)c1,-57.3% (active)
17,C#CCOc1cccc(-c2ncnc3cc(NC(=O)CCl)ccc23)c1,-57.3% (active)
18,CC(=O)N[C@@H](CCC(N)=O)C(=O)O,108% (inactive)
19,N[C@@H](Cc1cn(-c2ccnc3ccccc23)nn1)C(=O)O,108% (inactive)
20,CC(=O)NC(C)(C)C(=O)N[C@@H](C)C(=O)NC(C)(C)C(=O)N[C@@H](C)C(=O)NC(C)(C)C(=O)N[C@@H](C)C(=O)N[C@@H](CCC(N)=O)C(=O)NC(C)(C)C(=O)N[C@H](C(=O)NC(C)(C)C(=O)NCC(=O)N[C@@H](CC(C)C)C(=O)NC(C)(C)C(=O)N1CCC[C@H]1C(=O)N[C@H](C(=O)NC(C)(C)C(=O)NC(C)(C)C(=O)N[C@@H](CCC(N)=O)C(=O)N[C@@H](CCC(N)=O)C(=O)N[C@H](CO)CC1CCCCC1)C(C)C)C(C)C,3.04% [5 µM] (active)

row,Structure (SMILES),growth
1,Cc1[nH]n(-c2cccc(Cl)c2)c(=O)c1/C=C1\C=c2ccccc2=CC1=O,34.5% (inactive)
2,Cl.Fc1c[c-]c(-c2ccccn2)c(F)c1.[Pt].c1ccc([PH+](c2ccccc2)c2ccccc2[PH+](c2ccccc2)c2ccccc2)cc1,-85.8% (active)
3,Cc1cc(C)c2nc3nc(C)cc(C)c3c(N)c2c1,48.4% (inactive)
4,CCN1C(=S)N(c2ccccc2)C2NC(=O)N(/N=C/C=C/c3ccccc3OC)C21 (centres undefined),79% (inactive)
5,CC[C@@H](C)OC(=O)c1nn(C(C)=O)c2ccccc12,82.4% (inactive)
6,CC[C@@H](c1ccc(O)c(O)c1)[C@@H](CC)c1ccc(O)c(O)c1,53.1% (inactive)
7,CO/N=C(/C(=O)NC1C(=O)N2C(C(=O)O)=C(COC(N)=O)CSC12)c1ccco1 (centres undefined),109% (inactive)
8,CC(=O)C1Cc2ccccc2C1=O (centres undefined),105% (inactive)
9,Cc1nc2c(c(-c3ccccc3)n1)Cc1c(ccc3ccccc13)O2,90.5% (inactive)
10,COc1ccc(/C=C/C(=O)/C=C/c2cc3ccccc3[nH]c2=O)cc1,43.9% (inactive)
11,Cc1oc(-c2ccc(Cl)cc2)nc1/C=C/C(=O)c1ccccc1,95% (inactive)
12,CCOC(=O)n1cc(-c2nonc2-c2cn(C)c3ncccc23)c2cc(F)ccc21,-7.17% (active)
13,COc1cc(-c2csc(NC(=O)Nc3ccc(Cl)cc3Cl)n2)cc(OC)c1OC,17.7% (inactive)
14,O=c1cc(CSc2nnc(SCc3cc(=O)oc4c3ccc3ccccc34)o2)c2ccc3ccccc3c2o1,110% (inactive)
15,COCCOc1ccc(-c2nc3ccc(-c4nc5ccc(N6CCN(C)CC6)cc5[nH]4)cc3[nH]2)cc1,-22.5% (active)
16,C=C1C(=O)O[C@H]2[C@H]1CC/C(COC(=O)NCc1ccc(Cn3c(=O)sn(CCCC)c3=O)cc1)=C\CC[C@@]1(C)O[C@@H]21,12.2% (inactive)
17,CC1(C)CC[C@]2(C(=O)O)CC[C@]3(C)C(=CC[C@@H]4[C@@]5(C)CC/C(=N\OCCC#N)C(C)(C)[C@@H]5CC[C@]43C)[C@@H]2C1,106% (inactive)
18,O=C1C=CC(O)=CC1=P(c1ccccc1)(c1ccccc1)c1ccccc1,92% (inactive)
19,CC(=O)Nc1cc(S(=O)(=O)O)cc2cc(S(=O)(=O)O)c(N=Nc3ccccc3)c(O)c12,93.5% (inactive) and 101% (inactive)
